Calls of active or inactive are those of the source. How the source made its calls: active means hit-call score of the fitted dose curve at least 0.9, where 1 is the maximum; inactive means score below 0.9.
Target: Cellular tumor antigen p53 (Homo sapiens) (UniProt P04637)
Test: ATG_p53_CIS: Attagene CIS-FACTORIAL HepG2 Assay for human p53 Transcription Factor (AID 2282994)
Conditions: HepG2 p53 cis-element reporter, Attagene mRNA; actives raise or lower the signal
Procedure: ATG_CIS is a cell-based, multiplexed-readout assay that uses HepG2, a human liver cell line, with measurements taken at 24 hours after chemical dosing in a 24-well plate.ATG_p53_CIS is one of 52 assay component(s) measured or calculated from the ATG_CIS assay. It is designed to make measurements of mRNA induction, a form of inducible reporter, as detected with fluorescence intensity signals by Reverse transcription polymerase chain reaction (RT-PCR) and Capillary electrophoresis technology.Data from the assay component ATG_p53_CIS was analyzed into 1 assay endpoint. This assay endpoint, ATG_p53_CIS, was analyzed with bidirectional fitting relative to DMSO as the negative control and baseline of activity. Using a type of inducible reporter, measures of mRNA for gain or loss-of-signal activity can be used to understand the reporter gene at the transcription factor-level as they relate to the gene TP53. Furthermore, this assay endpoint can be referred to as a primary readout, because this assay has produced multiple assay endpoints where this one serves a reporter gene function. To generalize the intended target to other relatable targets, this assay endpoint is annotated to the dna binding intended target family, where the subfamily is tumor suppressor.
Human liver HepG2 cells are transiently transfected with multiple reporter transcription units (MRTUs) in 6-well plates using FuGene 6 reagent (Roche; 3 ml FuGene/1 mg DNA). The MRTU constructs are regulated by a cis-regulating element (promoter). […] A major difference between the CIS and TRANS system is that in CIS activities of endogenous TFs are measured, whereas the TRANS assay evaluates changes in activities of exogenous, chimeric NR-Gal4 proteins. […] At the end of 24 hour incubation, total RNA was isolated using TriZol reagent (Invitrogen). The isolated RNA is then reverse-transcribed using oligo(dT) primer and Mo-MLV reverse transcriptase (Invitrogen) with DNAse I (Ambion) treatment for 30 min. The one-tenth of the produced cDNA was amplified by PCR using Taq DNA polymerase (Invitrogen) and two reporter sequence-specific primers. The PCR products were fluorescently labeled by primer extension with 6-arboxyfluorescein (6-FAM) 5'-labeled reporter sequence-specific primer (2 min at 95 C, 20 s at 68 C and 10 min at 72 C) and these products were digested with 5U of HpaI (New England Biolabs) for 2h at 37 C. The fragments were purified using Qiaquick PCR columns (Qiagen), analyzed on an ABI 3130xL genetic analyzer (Applied Biosystems) with peak positions identified by using a set of X-rhodamine (ROX)-labeled MapMarker1000 molecular weight standards (BioVentures). The raw capillary electrophoresis data was processed using Attagraph software (Attagene).

Sequence of Cellular tumor antigen p53 (Homo sapiens) (P04637 whole entry, looked up): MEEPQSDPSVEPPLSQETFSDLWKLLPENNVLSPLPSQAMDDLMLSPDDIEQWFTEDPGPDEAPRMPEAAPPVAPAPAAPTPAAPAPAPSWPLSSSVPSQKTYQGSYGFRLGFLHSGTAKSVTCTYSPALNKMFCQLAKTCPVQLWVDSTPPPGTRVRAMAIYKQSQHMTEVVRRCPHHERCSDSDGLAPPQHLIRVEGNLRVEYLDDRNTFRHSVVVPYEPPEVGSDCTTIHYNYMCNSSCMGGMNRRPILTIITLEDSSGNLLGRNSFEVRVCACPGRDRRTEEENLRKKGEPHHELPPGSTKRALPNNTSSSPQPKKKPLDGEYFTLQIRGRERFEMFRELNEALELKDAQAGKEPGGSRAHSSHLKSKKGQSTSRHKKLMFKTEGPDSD

| Compound | AC50 | outcome |
| --- | --- | --- |
| Nc1ccc(Cl)cc1N | 8.6 µM (active) | – |
| O=P(OCCCl)(OCCCl)OCCCl | – | inactive |
| N#CC(Br)(Br)C(N)=O | – | inactive |
| O=Cc1ccco1 | – | inactive |
| CNC(=O)Oc1cccc2c1OC(C)(C)C2 | – | inactive |
| Cn1cc(-c2ccccc2)c(=O)c(-c2cccc(C(F)(F)F)c2)c1 | – | inactive |
| CS(=O)(=O)NC(=O)c1cc(Oc2ccc(C(F)(F)F)cc2Cl)ccc1[N+](=O)[O-] | – | inactive |
| CC(O)CCO (stereo not given) | – | inactive |
| CN(C)c1ccc(C(=O)c2ccc(N(C)C)cc2)cc1 | – | inactive |
| ClC1=C(Cl)[C@]2(Cl)[C@H]3[C@H]([C@@H]4C=C[C@H]3C4)[C@@]1(Cl)C2(Cl)Cl | – | inactive |
| O=C(N[C@H](c1ccccc1)[C@@H]1CN2CCC1CC2)c1c(Cl)ccc(C(F)(F)F)c1Cl | – | inactive |
| O=C(Oc1ccc(Br)cc1)N1CCN2CCC1CC2 | 64.9 µM (active) | – |
| CC(C)(C)OOC(C)(C)CCC(C)(C)OOC(C)(C)C | – | inactive |
| CC(C)(OOC(C)(C)c1ccccc1)c1ccccc1 | – | inactive |
| C1=Cc2cccc3cccc1c23 | – | inactive |
| Cc1cccc(N)c1N | – | inactive |
| [As]#[In] | – | inactive |
| Oc1ccc2ccc3cccc4ccc1c2c34 | – | inactive |
| COc1cc(C=O)cc2c1[C@H](COC(N)=O)[C@]1(OC(C)=O)ON2C[C@H]2[C@@H]1N2C(C)=O | 5.95 µM (active) | – |
| CN(C)c1ccccc1 | – | inactive |

| Compound | AC50 | outcome |
| --- | --- | --- |
| Clc1ccc(Cl)c(Cl)c1 | – | inactive |
| Nc1ccc(Oc2ccc(N)cc2)cc1 | – | inactive |
| c1ccc(C2CO2)cc1 (stereo not given) | – | inactive |
| O=C(O)C1C2CCC(O2)C1C(=O)O (stereo not given) | 100 µM (active) | – |
| O=C1CCCO1 | – | inactive |
| ClCCOCCCl | – | inactive |
| CN(C)[C@@H]1C(=O)C(C(N)=O)=C(O)[C@@]2(O)C(=O)C3=C(O)c4c(O)cccc4[C@@](C)(O)[C@H]3C[C@@H]12 | – | inactive |
| CCCCC(CC)COC(=O)c1ccc(C(=O)OCC(CC)CCCC)c(C(=O)OCC(CC)CCCC)c1 (stereo not given) | – | inactive |
| O=[N+]([O-])c1ccc(Oc2ccc(Cl)cc2Cl)cc1 | – | inactive |
| OCCCl | – | inactive |
| Cc1ccc(N=C=O)cc1N=C=O | – | inactive |
| CCCCOC(=O)c1ccccc1C(=O)OCc1ccccc1 | – | inactive |
| CCCSC(=O)N(CCC)CCC | – | inactive |
| [Cl-].[Cl-].[Hg+2] | 55.4 µM (active) | – |
| Cc1ccc(N)cc1 | – | inactive |
| CCCCCCCCOC(=O)c1ccc(C(=O)OCCCCCCCC)c(C(=O)OCCCCCCCC)c1 | – | inactive |
| Nc1ccc([N+](=O)[O-])cc1 | – | inactive |
| OCCCBr | – | inactive |
| Cc1ccc([N+](=O)[O-])cc1 | – | inactive |
| CCCCCCCCn1sccc1=O | 19.9 µM (active) | – |

Reference: PubChem BioAssay (EPA / NIEHS)
